Source: PubChem BioAssay (NCI)
The panel holds about 83,000 compounds, 20% with a hit somewhere; the sample as a whole holds those more often.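 For each line, cells grew in 96-well plates with the test compound present at a single concentration for 48 hours.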 Calls of active or inactive are those of the source. How the source made its calls: active means growth percent below 10; inactive means the rest.

Tested on: HCT-15 colon
Test: NCI-60 one-dose screen, 48 h (100 = growth as untreated, 0 = no growth, -100 = all killed)
Conditions: 10 µM unless noted

| Structure (SMILES) | growth |
| --- | --- |
| COc1ccc(C(O)c2cc3c(N)c(C(=O)Nc4cccc(Br)c4)sc3nc2C)cc1 (configuration not stated) | 7.7% (active) |
| CC/C(=C(/c1ccc(Cl)cc1)c1ccc(OCCN2CCCCC2)cc1)c1ccc(OC)cc1 | 18.5% (inactive) |
| CCOC(=O)c1c2c(n3cccc(F)c13)C(=O)c1ncccc1C2=O | 12.7% (inactive) |
| CC(=O)O[C@@H]1C[C@]2(C(C)C)O[C@@]1(C)[C@@H]1CCC(C)=C1[C@@H]2OC(=O)/C=C/c1ccccc1 | 87.2% (inactive) |
| O=C(O)c1ccc(-n2cc(/C=N/Nc3ccccc3)c(-c3ccc(F)cc3F)n2)cc1 | 51.4% (inactive) |
| O=C(NCc1ccc(Cl)cc1Cl)C1CCC(=O)N1c1cccs1 (configuration not stated) | 96.5% (inactive) |
| CCSc1oc(-c2ccccc2)nc1[P+](c1ccccc1)(c1ccccc1)c1ccccc1 | 6.09% (active) |
| O=C1C(=O)N(Cc2ccc(-c3ccccc3)cc2)c2ccc(OC(F)(F)F)cc21 | 10.3% (inactive) |
| Cc1nc2sc(C(=O)Nc3ccc(Br)cc3)c(N)c2cc1C(O)c1ccccc1 (configuration not stated) | 34.7% (inactive) |
| O=C(Cn1cc(CSc2nc3ccccc3o2)nn1)Nc1ccc(F)cc1F | 107% (inactive) |
| COC(=O)c1nc(-c2ccc(C)cc2)oc1S(=O)(=O)c1cccc(OC)c1 | 62% (inactive) |
| COc1ccc(C/C(C)=C(/c2ccc(OCCN(C)C)cc2)c2ccc(OC(=O)NCc3ccccc3)cc2)cc1 | 24.3% (inactive) |
| COc1ccc(/C=C(\C#N)n2nnc3cc(F)c(F)cc32)cc1 | 29.9% (inactive) |
| COC(=O)c1c2c(c(C)[n+]([O-])c1C)C(=O)C(NCc1cccc(OC)c1)=CC2=O | 11.9% (inactive) |
| COc1ccc(-c2nc3cc(C(=O)NCc4ccccc4)ccc3n2C2CCCCC2)cc1 | 10% (inactive) |
| CCN(CC)CCn1c2ccc(OC)cc2c2sc3cc(OC)ccc3c(=O)c21 | 8.79% (active) |
| COc1ccc(C(=O)N2c3ccccc3Sc3ccccc32)c(OC)c1 | 19.2% (inactive) |
| CCN1CCN(C(=O)[C@]23CCC(C)(C)C[C@@H]2C2=CC[C@@H]4[C@@]5(C)CCC(=O)C(C)(C)[C@@H]5CC[C@@]4(C)[C@]2(C)CC3)CC1 | 33.6% (inactive) |
| Clc1ccc2c(NC3CCC(N4CCOCC4)CC3)ccnc2c1 (configuration not stated) | 93.5% (inactive) |

| Structure (SMILES) | growth |
| --- | --- |
| CCCOC(=O)Nc1nc2ccc(SCC(C)C)cc2s1 | 26.6% (inactive) |
| COc1ccc(Nc2ncc(Br)c(NCCCNC(=O)c3cccs3)n2)cc1 | 34.5% (inactive) |
| N#Cc1c(-c2ccccc2)cc(-c2ccc(Nc3nc(Nc4ccc(Cl)cc4)nc(Nc4ccc(Cl)cc4)n3)cc2)nc1N | -38.3% (active) |
| COC(=O)c1c(C)c2n(c1C)C(=O)C(c1ccccc1)=C2 | 80.4% (inactive) |
| COc1ccc(Nc2ncc(Br)c(NCCCNC(=O)C3CCCC3)n2)cc1 | 37.1% (inactive) |
| C=CCn1c(C)nc2ccc(Nc3nc(Nc4ccc5nc(C)n(CC=C)c5c4)c4ccccc4n3)cc21 | -51.7% (active) |
| O=C(O)c1cn(C2CC2)c2cc(N3CCN(Cc4ccc5ccccc5c4O)CC3)c(F)cc2c1=O | 9.69% (active) |
| N#C/C(=C\c1c(-c2ccccc2)[nH]c2ccccc12)C(N)=O | 56.4% (inactive) |
| COc1ccc(C2CC(c3ccc(Nc4nc(Nc5ccccc5)nc(Nc5ccccc5)n4)cc3)=NN2C(C)=O)cc1 (configuration not stated) | 96.9% (inactive) |
| COc1cc2c(c(OC)c1OC)CCC(c1cccc(C(=O)Nc3cccc(Cl)c3)c1)O2 (configuration not stated) | 75.2% (inactive) |
| COc1cc(OCc2cccc(Br)c2C)cc(OC)c1C=O | 80.6% (inactive) |
| COC1=CC(c2ccc[nH]2)=N/C1=C\c1[nH]c(C)c(C(=O)OC(C)C)c1C | -30.1% (active) |
| CCCc1c(OC(=O)c2ccccc2)nc2[nH]c(=O)sc2c1C | 98.3% (inactive) |
| CN(C)c1ccc(-c2c(C#N)c(N)nn2C(=O)c2ccc(NC(=O)c3ccccn3)cc2)cc1 | 85.2% (inactive) |
| CC1CCN(CCOc2ccc(CNc3ccc4nc(CCC5CCCCC5)[nH]c4c3)cc2)CC1 | -22.5% (active) |
| COc1cc2c(cc1OCCCN1CCN(CCCOc3cc4c(cc3OC)C(=O)N3CCC[C@H]3C=N4)CC1)C=CC(C)(C)O2 | -98% (active) |
| Oc1c(I)cc(I)cc1CNCCN(Cc1ccccn1)Cc1ccccn1 | -30.4% (active) |
| O=CN1N=C(c2cccc(Nc3ccnc4cc(Cl)ccc34)c2)CC1c1ccccc1 (configuration not stated) | 19.6% (inactive) |
